From PubChem BioAssay (Tox21)
Inconclusive results are not listed. Active and inactive are the calls of the source. Unless noted, calls come from the whole dose curve; as a rule, active = well fitted curve in the direction sought with a large enough effect in the repeat runs; inconclusive = weak or mixed curves; inactive = no such curve, though single readings can be large; an effect the other way counts as inactive or inconclusive.

Key:
[1] = qHTS RealTime-Glo MT Cell Viability Assay in HEK293 cells - 0 hour (AID 1224880); note: top concentration of the series differs between compounds; nearly all actives have a fitted effect of over 45% in size
How it was run: (§1)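 Nonlytic bioluminescent viability monitoring. HEK293 at 600 cells/well with reagent; 5 h settle; compound transfer by pintool; plates held at 37 C and read at set time points.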

[2] = A CellTox Green Cytotoxicity Assay to monitor cytotoxicity in HEK293 cells - 32 hour (AID 1224881); note: nearly all actives have a fitted effect of over 40% in size
How it was run: (§2)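 Cytotoxicity was tracked continuously in HEK293 cells by a DNA-binding dye excluded from viable cells. Compounds were transferred in DMSO 5 h after seeding; fluorescence was recorded at intervals up to 40 h.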

[3] = A CellTox Green Cytotoxicity Assay to monitor cytotoxicity in HepG2 cells - 0 hour (AID 1224882); note: nearly all actives have a fitted effect of over 35% in size
How it was run: (§3)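 Real-time, homogeneous cytotoxicity readout: dead-cell DNA staining by CellTox Green in HepG2 monolayers, fluorescence measured at timed intervals up to 40 h of continuous compound exposure.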

[4] = A CellTox Green Cytotoxicity Assay to monitor cytotoxicity in HepG2 cells - 32 hour (AID 1224883); note: nearly all actives have a fitted effect of over 50% in size; note: potency is the fitted concentration of half-maximal effect
How it was run: as §3

[5] = A CellTox Green Cytotoxicity Assay to monitor cytotoxicity in HEK293 cells - 8 hour (AID 1224884); note: nearly all actives have a fitted effect of over 35% in size
How it was run: as §2

[6] = qHTS RealTime-Glo MT Cell Viability Assay in HepG2 cells - 16 hour (AID 1224885); note: nearly all actives have a fitted effect of over 50% in size
How it was run: (§4)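 Compound treatment began 5 h after plating HepG2 cells (600/well) with NanoLuc luciferase and prosubstrate. Plates stayed at 37 C for 40 h; luminescence was captured at six time points, 0 h through 40 h.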

[7] = qHTS RealTime-Glo MT Cell Viability Assay in HEK293 cells - 24 hour (AID 1224886); note: top concentration of the series differs between compounds; nearly all actives have a fitted effect of over 50% in size
How it was run: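 Quantitative high-throughput screen of the Tox21 10K library in HEK293: cells and RealTime-Glo reagents plated together, compound added at 5 h, luminescence monitored through 40 h at 37 C.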

[8] = qHTS RealTime-Glo MT Cell Viability Assay in HEK293 cells - 8 hour (AID 1224887); note: top concentration of the series differs between compounds; nearly all actives have a fitted effect of over 50% in size
How it was run: as §1

[9] = A CellTox Green Cytotoxicity Assay to monitor cytotoxicity in HEK293 cells - 16 hour (AID 1224888); note: nearly all actives have a fitted effect of over 35% in size
How it was run: as §2

[10] = qHTS RealTime-Glo MT Cell Viability Assay in HepG2 cells - 0 hour (AID 1224889); note: nearly all actives have a fitted effect of over 50% in size
How it was run: as §4

[11] = A CellTox Green Cytotoxicity Assay to monitor cytotoxicity in HepG2 cells - 8 hour (AID 1224890); note: nearly all actives have a fitted effect of over 45% in size
How it was run: as §3

[12] = qHTS assay to identify small molecule antagonists of the estrogen receptor alpha (ER-alpha) signaling pathway using the BG1 cell line in the presence of 0.1 nM 17-beta-estradiol - cell viability counter screen (AID 1259241); note: nearly all actives have a fitted effect of over 40% in size
How it was run: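 Cytotoxicity counter-screen: live-cell protease activity measured by fluorescence (30 min reagent step) in the same wells. Cells were VM7Luc4E2 with endogenous ER-alpha and ERE-driven luciferase, treated 22 hr at 37C alongside 0.1 nM 17beta-estradiol final.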

[13] = qHTS assay to identify small molecule antagonists of the androgen receptor (AR) signaling pathway using the MDA cell line in the presence of 0.5 nM R1881 - cell viability counter screen (AID 1259242); note: nearly all actives have a fitted effect of over 45% in size
How it was run: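 Cytotoxicity toward MDA-kb2 cells is measured by CellTiter-Fluor live-cell protease fluorescence after 16 hr compound exposure at 37C in the presence of 0.5 nM R1881 stimulator.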

[14] = biological target: Androgen receptor (Homo sapiens) (UniProt P10275); test: qHTS assay to identify small molecule antagonists of the androgen receptor (AR) signaling pathway using the MDA cell line in the presence of 0.5 nM R1881 (AID 1259243); note: nearly all actives have a fitted effect of over 50% in size; note: potency is the fitted concentration of half-maximal effect
Chain of Androgen receptor (Homo sapiens) (P10275 whole entry, looked up): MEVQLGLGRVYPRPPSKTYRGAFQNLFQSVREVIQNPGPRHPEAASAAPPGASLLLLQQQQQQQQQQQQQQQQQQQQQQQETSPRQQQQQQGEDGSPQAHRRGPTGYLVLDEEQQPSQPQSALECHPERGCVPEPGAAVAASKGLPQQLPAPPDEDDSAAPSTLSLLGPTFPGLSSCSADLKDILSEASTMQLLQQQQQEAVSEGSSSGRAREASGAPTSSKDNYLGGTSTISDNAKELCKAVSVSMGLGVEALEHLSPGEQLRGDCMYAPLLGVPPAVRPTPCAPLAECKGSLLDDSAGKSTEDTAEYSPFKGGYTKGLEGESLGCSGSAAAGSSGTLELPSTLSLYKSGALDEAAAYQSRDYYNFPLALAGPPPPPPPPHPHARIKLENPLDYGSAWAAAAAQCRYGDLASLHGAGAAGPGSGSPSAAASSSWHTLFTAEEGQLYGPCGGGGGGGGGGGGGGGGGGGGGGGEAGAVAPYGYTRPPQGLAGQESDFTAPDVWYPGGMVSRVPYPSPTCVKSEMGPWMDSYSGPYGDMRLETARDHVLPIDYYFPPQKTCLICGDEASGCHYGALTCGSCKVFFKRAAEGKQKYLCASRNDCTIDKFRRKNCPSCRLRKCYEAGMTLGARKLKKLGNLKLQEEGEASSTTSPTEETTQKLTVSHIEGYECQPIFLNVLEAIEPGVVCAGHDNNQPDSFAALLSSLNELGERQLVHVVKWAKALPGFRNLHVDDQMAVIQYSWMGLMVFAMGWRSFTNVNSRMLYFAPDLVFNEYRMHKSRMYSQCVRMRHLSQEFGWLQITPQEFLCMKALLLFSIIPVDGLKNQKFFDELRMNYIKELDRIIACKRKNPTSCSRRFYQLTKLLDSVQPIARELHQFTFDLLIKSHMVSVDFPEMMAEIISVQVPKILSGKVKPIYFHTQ
How it was run: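 Steps: seed MDA-kb2 cells, incubate 5 hr at 37C; pin-transfer compounds in DMSO; add R1881 to 0.5 nM final; incubate 16 hr; add ONE-Glo, wait 30 min at room temperature; read luminescence.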

[15] = qHTS assay to identify small molecule phospholipidosis (PLD) inducers (AID 1259344; active = well fitted curve in the direction sought with a large enough effect; an effect the other way counts as inactive or inconclusive)
How it was run: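 Quantitative HTS in HepG2: compound plus LipidTOX Red dye for 24 h, paraformaldehyde fixation with Hoechst 33342, widefield high-content imaging; amiodarone as positive and DMSO as negative control.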

[16] = qHTS assay to identify small molecule HDAC inhibitors (AID 1259364); note: nearly all actives have a fitted effect of over 45% in size; note: potency is the fitted concentration of half-maximal effect; for activity change, negative = inhibition: top concentration of the series differs between compounds
How it was run: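 Homogeneous cell-based luminescent assay of endogenous class I/II HDAC activity; HCT-116 cells, 2 h compound exposure, 30 min HDAC-Glo development at RT.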

[17] = qHTS assay to identify small molecule HDAC inhibitors - cell viability counter screen (AID 1259365)
How it was run: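 CellTiter-Glo luminescence (30 min, room temperature) reported viability after a 2 h compound exposure at 37 C. Cells: wild-type HCT-116, 1,500 per well, seeded the night before.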

[18] = qHTS assay to identify small molecule agonists of the sonic hedgehog signaling (Shh) pathway - cell viability counter screen (AID 1259366); note: nearly all actives have a fitted effect of over 50% in size
How it was run: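 Cytotoxicity counter screen: CellTiter-Fluor reagent added after 23 h compound exposure, then 1 h at 37C and fluorescence read. Cells were 3T3 Gli1-Luc, seeded 2,000 per well and dosed 4 h post-plating.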

[19] = qHTS assay to identify small molecule antagonists of the sonic hedgehog signaling (Shh) pathway - cell viability counter screen (AID 1259367); note: nearly all actives have a fitted effect of over 55% in size
How it was run: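 Seed 3T3 Gli1-Luc cells at 2,000 per well; incubate 4 hr; add compound in DMSO, then conditioned medium; incubate at 37C with 5% CO2; add CellTiter-Fluor after 23 hr; read fluorescence 1 hr later.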

[20] = biological target: Estrogen receptor (Homo sapiens) (UniProt P03372); test: qHTS assay to identify small molecule antagonists of the estrogen receptor alpha (ER-alpha) signaling pathway using the BG1 cell line in the presence of 0.1 nM 17-beta-estradiol (AID 1259244); note: nearly all actives have a fitted effect of over 50% in size
Chain of Estrogen receptor (Homo sapiens) (P03372 whole entry, looked up): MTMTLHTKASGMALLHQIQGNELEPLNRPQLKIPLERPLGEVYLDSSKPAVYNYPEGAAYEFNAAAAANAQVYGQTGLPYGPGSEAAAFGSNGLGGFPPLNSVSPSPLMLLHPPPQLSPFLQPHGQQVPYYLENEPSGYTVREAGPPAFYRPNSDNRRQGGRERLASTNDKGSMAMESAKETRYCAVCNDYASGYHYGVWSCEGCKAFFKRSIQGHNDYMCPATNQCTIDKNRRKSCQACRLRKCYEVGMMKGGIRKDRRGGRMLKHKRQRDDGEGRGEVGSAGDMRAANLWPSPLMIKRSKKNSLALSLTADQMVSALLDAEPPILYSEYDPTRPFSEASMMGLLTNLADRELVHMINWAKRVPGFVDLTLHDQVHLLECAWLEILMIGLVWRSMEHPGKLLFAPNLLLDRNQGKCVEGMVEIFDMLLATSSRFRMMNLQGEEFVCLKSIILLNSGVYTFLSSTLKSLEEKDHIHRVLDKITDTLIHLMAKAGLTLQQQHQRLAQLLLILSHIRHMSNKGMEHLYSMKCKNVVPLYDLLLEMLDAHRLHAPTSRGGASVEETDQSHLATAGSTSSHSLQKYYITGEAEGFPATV
How it was run: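 After 5 days in hormone-depleted medium (charcoal-stripped serum, no phenol red), VM7Luc4E2 cells were seeded, incubated 24 h, then co-treated with compound and 0.1 nM (final) estradiol for 22 h before luminescence detection.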
% is set by controls: 0 for no effect and ±100 for the full control effect.

NS(=O)(=O)c1cc2c(cc1C(F)(F)F)NC(Cc1ccccc1)NS2(=O)=O (configuration not stated)
inactive: outcome [1] | Potency [2] | Potency [3] | Potency [4] | Potency [5] | outcome [6] | Potency [7] | Potency [8] | Potency [9] | Potency [10] | Potency [11] | outcome [12] | outcome [13] | Potency [14] | Potency [15] | Potency [16] | outcome [17] | Potency [18] | outcome [19]

NC(N)=NS(=O)(=O)c1ccc(N)cc1
inactive: outcome [1] | Potency [2] | Potency [3] | Potency [4] | Potency [5] | outcome [6] | Potency [7] | Potency [8] | Potency [9] | Potency [10] | Potency [11] | outcome [12] | outcome [13] | Potency [14] | outcome [20] | Potency [15] | Potency [16] | outcome [17] | Potency [18] | outcome [19]

CCC(C(=O)NC(N)=O)c1ccccc1 (configuration not stated)
inactive: outcome [1] | Potency [2] | Potency [3] | Potency [4] | Potency [5] | outcome [6] | Potency [7] | Potency [8] | Potency [9] | Potency [10] | Potency [11] | outcome [12] | outcome [13] | outcome [20] | Potency [15] | Potency [16] | outcome [17] | Potency [18] | outcome [19]

CC(=O)NC(Cc1ccccc1)C(=O)O (configuration not stated)
inactive: outcome [1] | Potency [2] | Potency [3] | Potency [4] | Potency [5] | outcome [6] | Potency [7] | Potency [8] | Potency [9] | Potency [10] | Potency [11] | outcome [12] | outcome [13] | outcome [20] | Potency [15] | Potency [16] | outcome [17] | outcome [19]

CCCCCCOC(=O)CC(CC(=O)OCCCCCC)(OC(=O)CCC)C(=O)OCCCCCC
inactive: outcome [1] | Potency [2] | Potency [3] | Potency [4] | Potency [5] | outcome [6] | Potency [7] | Potency [8] | Potency [9] | Potency [10] | Potency [11] | outcome [12] | outcome [13] | Potency [14] | outcome [20] | Potency [16] | Potency [18] | outcome [19]

O=C(O)/C=C/c1ccc(/C=C/C(=O)O)cc1
inactive: outcome [1] | Potency [2] | Potency [3] | Potency [4] | Potency [5] | outcome [6] | Potency [7] | Potency [8] | Potency [9] | Potency [10] | Potency [11] | outcome [12] | outcome [13] | Potency [14] | outcome [17] | outcome [19]
active: Potency [16] 1.34 µM

CN1[C@@H]2CC[C@H]1CC(NC(=O)n1c(=O)[nH]c3ccccc31)C2 (some centres not stated)
inactive: outcome [1] | Potency [2] | Potency [3] | Potency [4] | Potency [5] | outcome [6] | Potency [7] | Potency [8] | Potency [9] | Potency [10] | Potency [11] | outcome [12] | outcome [13] | Potency [14] | outcome [20] | Potency [15] | Potency [16] | outcome [17] | Potency [18] | outcome [19]

CCCCCCCCN(C)CCCCCCCC
inactive: outcome [1] | Potency [2] | Potency [3] | Potency [5] | outcome [6] | Potency [7] | Potency [8] | Potency [9] | Potency [10] | Potency [11] | outcome [12] | outcome [13] | Potency [14] | outcome [20] | Potency [16] | outcome [17] | Potency [18] | outcome [19]
active: Potency [4] 22.1 µM

NCC[C@H](O)C(=O)N[C@@H]1C[C@H](N)[C@@H](O[C@H]2O[C@H](CN)[C@@H](O)[C@H](O)[C@H]2O)[C@H](O)[C@H]1O[C@H]1O[C@H](CO)[C@@H](O)[C@H](N)[C@H]1O
inactive: activity change, negative = cytotoxicity [1] 1.06% [at 0.29 µM] | cytotoxicity increase [2] 0.628% [at 0.29 µM] | cytotoxicity [3] -4.16% [at 0.29 µM] | cytotoxicity increase [4] -0.727% [at 0.29 µM] | cytotoxicity increase [5] -8.01% [at 0.29 µM] | activity change, negative = cytotoxic [6] 3.3% [at 0.29 µM] | activity change, negative = cytotoxicity [7] 4.59% [at 0.29 µM] | activity change, negative = cytotoxicity [8] 2.61% [at 0.29 µM] | activity change [9] 0.183% [at 0.29 µM, stronger effect = higher value] | activity change, negative = cytotoxicity [10] 7.1% [at 0.29 µM] | cytotoxicity increase [11] -0.472% [at 0.29 µM] | activity change, negative = cytotoxicity [12] 7.28% [at 0.349 µM] | viability change, negative = cytotoxic [13] 0.273% [at 0.349 µM] | activity, negative = inhibition [14] 0.695% [at 0.349 µM] | activity change, negative = inhibition [20] 9.86% [at 0.349 µM] | Potency [15] | activity change, negative = inhibition [16] 5.91% [at 0.349 µM] | viability change, negative = cytotoxic [19] 1.11% [at 0.349 µM]

O=C(O)c1ccccc1-c1ccc(C(F)(F)F)cc1
inactive: outcome [1] | Potency [2] | Potency [3] | Potency [4] | Potency [5] | outcome [6] | Potency [7] | Potency [8] | Potency [9] | Potency [10] | Potency [11] | outcome [12] | outcome [13] | outcome [20] | Potency [15] | Potency [16] | outcome [17] | Potency [18] | outcome [19]

Cc1nc(-c2ccc(OCC(C)C)c(C#N)c2)sc1C(=O)O
active: Potency [16] 0.335 µM
inactive: outcome [1] | Potency [2] | Potency [3] | Potency [4] | Potency [5] | outcome [6] | Potency [7] | Potency [8] | Potency [9] | Potency [10] | Potency [11] | outcome [12] | outcome [13] | Potency [14] | outcome [20] | Potency [15] | Potency [18] | outcome [19]

O=C(CCOCCOCCOCCOCCC(=O)Nc1c(I)cc(I)c(C(=O)O)c1I)Nc1c(I)cc(I)c(C(=O)O)c1I
inactive: outcome [1] | Potency [2] | Potency [3] | Potency [4] | Potency [5] | outcome [6] | Potency [7] | Potency [8] | Potency [9] | Potency [10] | Potency [11] | outcome [12] | outcome [13] | Potency [14] | outcome [20] | Potency [16] | outcome [17] | Potency [18] | outcome [19]

O=C1C(CCS(=O)c2ccccc2)C(=O)N(c2ccccc2)N1c1ccccc1 (configuration not stated)
inactive: outcome [1] | Potency [2] | Potency [3] | Potency [4] | Potency [5] | outcome [6] | Potency [7] | Potency [8] | Potency [9] | Potency [10] | Potency [11] | outcome [12] | outcome [13] | outcome [20] | Potency [15] | Potency [16] | outcome [17] | outcome [19]

CC1(C)OC(=O)Nc2ccc(Br)cc21
inactive: outcome [1] | Potency [2] | Potency [3] | Potency [4] | Potency [5] | outcome [6] | Potency [7] | Potency [8] | Potency [9] | Potency [10] | Potency [11] | outcome [12] | outcome [13] | outcome [20] | Potency [16] | outcome [17] | Potency [18] | outcome [19]
active: Potency [14] 9.44 µM
